Data as given in the supplement of paper PMC10338343.
± gives the standard deviation. In all, about 8,200 sequences were measured (“pre-steady-state target cleavage rate”: median about 0.024, highest 2% from about 1.3 on). The entries come from a sample that favours the highest values as a whole.

System: MIWI (PIWIL1) piRISC loaded with L1MC piRNA (30 nt)
Test: pre-steady-state target cleavage rate (min^-1); MIWI and MILI are mouse PIWI proteins and EfPiwi is from a freshwater sponge; tags in brackets are library labels; higher = faster piRNA-guided slicing of the target
Details: guide: L1MC piRNA 5'p-UAACUAAAUACUAUGCAAGCUGUAGGUCCU
Method in brief: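 In HEPES–potassium acetate buffer at 33 °C, […] transcribed, DNA-blocked target RNA library was mixed with 1 nM active affinity-purified piRISC carrying one synthetic guide, with or without 500 nM GTSF1 partner protein, for 0–8 or 0–960 min. Uncleaved targets were sequenced and normalised to depth and to weakly complementary targets; three trials were pooled and k3 was capped at 0.0001 min^-1. The pre-steady-state cleavage rate followed from a burst-and-steady-state fit.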

[1] = auxiliary factor: 500 nM mouse GTSF1
[2] = auxiliary factor: none (no GTSF1)
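Also: 1 nM active piRISC with 0.1 nM target library at 33 °C single turnover.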

Sequence	pre-steady-state target cleavage rate [1]	pre-steady-state target cleavage rate [2]
UGGACCUACAGCUUGCAUAGUAUUUAGUUG [g2:g29:cont:t1G]	0.456 ± 0.037	0.0555 ± 0.01
UCGACCUACAGCUUGCUAGUAUUUAGUUA	0.219 ± 0.061	
UCCUGGAUGAGCAAGCAUAGUAUUUAGUAA	0.0379 ± 0.01	
UCCUGCUACAGCUUCCAUAGAAUUUAGUUA	0.0338 ± 0.013	
AGGACCUACAGCUUGAUAGUAUUUAGUUA	1.21 ± 0.082	0.0133 ± 0.0041
UCCACCUACAGCAUGCAUAGUAUUUAGUUA	0.977 ± 0.054	0.0309 ± 0.0079
UGGACCUACAGCUUGCAUAGUAUUUAGUUU [g2:g29:cont:t1U]	1.62 ± 0.082	0.0974 ± 0.02
UCCUGCUUCAGCAUGCAUAGUAUUUAGUUA	1.32 ± 0.078	0.0171 ± 0.0036
UCCUGGUACAGCUUGCAUAGUAUUUAGCUA	0.00692 ± 0.0039	
UCCUCCUACAGCUUGCUAGUAUUUAGUUA	0.0615 ± 0.017	
UGGACCCUACAGCUUGCAUAGUAUUUAGUUA	1.42 ± 0.074	0.0808 ± 0.015
UCCUGGAUGUCGAACGUAAGUAUUUAGUAUA	< 0.0001	
AGGACCUACAGCUUGCUUAGAAUUUAGUUA	0.377 ± 0.04	0.00929 ± 0.0032
UCGACCUACAGGUUGGAUAGUAUUUAGUUA	1.16 ± 0.11	0.0308 ± 0.0056
UGGACCUACAGCUUGCAUAGUAUUUAGUCA	0.934 ± 0.05	0.0559 ± 0.011
AGGACCUACAGCUUGCAUAGUAAAAAGUUA	0.489 ± 0.058	0.00574 ± 0.0034
UGGACCUACAGCAUUGCAUAGUAUUUAGUUA	1.27 ± 0.11	0.0665 ± 0.014
UGCACCUUCAGCUUGCAUAGUAUUUAGUUA	1.08 ± 0.091	0.0562 ± 0.011
UCCACCUACAGCAUGGAUAGUAUUUAGUUA	1.34 ± 0.062	0.0231 ± 0.0039
UCGACCUACAGCUUGGUUAGUAUUUAGAAA	0.224 ± 0.04	
UCCACCUACACCUUGCAUAGUAUAUAGUUA	0.543 ± 0.068	0.025 ± 0.0054
UCCUGGAUGUCGAACGAUAGUAUUUAGUUUA	< 0.0001	
UCGACCAACAGCUUGCAUUGUAUUUAGUUA	0.973 ± 0.028	0.0383 ± 0.008
UCGACCGUACAGCUUGCAUAGUAUUUAGUUA	1.26 ± 0.046	0.0719 ± 0.013
AGGUCCUACAGCUUGCAAAGUAUUUAGUUA	1.35 ± 0.043	0.0532 ± 0.01
AGGACCUACAGCUUGCUAGUAUUUAGUUA	0.179 ± 0.041	0.00501 ± 0.0024
UGGACCUAGUGCUUGCAUAGUAUUUAGUUA	0.979 ± 0.061	0.0419 ± 0.0095

Sequence	pre-steady-state target cleavage rate [1]	pre-steady-state target cleavage rate [2]
UCGACCUACAGCUUGCUAUAGUAUUUAGUUA	0.0661 ± 0.018	
UGGACCUACAGCUUGCUUAGUAUUUAGUUA	1.56 ± 0.094	0.0426 ± 0.011
UCCUGCUACACCUUGCAUAGUAUUUACAAA	0.245 ± 0.056	
UCCUGGAUGAGCUACCAUAGUAUUUAGUUA	0.0107 ± 0.0041	
UCCUGGUACACCUAGCAUAGUAUUUAGUUA	0.278 ± 0.063	0.00414 ± 0.0028
UCCUGGAACAGCUUGCUAUGUAUUUAGUAA	0.0313 ± 0.0087	0.00333 ± 0.002
UGGACCUACAGCUUGCAUAUUAUUUAGUUA	1.71 ± 0.12	0.0442 ± 0.0088
UCCUGGAUGUCGAUGCAUAGUAUUGAGUUA	0.02 ± 0.006	
UGGACCUACAGCUGUGCAUAGUAUUUAGUUA	1.28 ± 0.11	0.0389 ± 0.0098
UCCUGGUACACCUUGCAUAGUAUUUUGUUA	0.436 ± 0.1	0.00901 ± 0.0027
UCCUGGAUCAGCUUGCAUACUUUUUAGUUA	0.014 ± 0.0033	0.00335 ± 0.0016
AGCGACCUACAGCUUGCAUAGUAUUUAGUUA	1.37 ± 0.049	0.112 ± 0.019
AGGACCUACUGCUUGGAUAGUAUUUAGUUA	1.34 ± 0.052	0.061 ± 0.0085
AGGACCUACAGCUUGCAUAGUAUUUAGUUA [g2:g30:cont:t1A]	1.35 ± 0.057	0.0941 ± 0.015
UCCUGGAUCAGCUUGCUAUAGUAUUUAGUUA	0.00584 ± 0.0043	
AGGACGAACAGCUUGCAUAGUAUUUACAAA	0.245 ± 0.037	0.00641 ± 0.0027
UCCUGGAACAGCUUGCAUAAUAUUUAGUUA	0.559 ± 0.045	0.0418 ± 0.0079
UCCACCUACAGCUUGCAUAGUAUUUAGUUG [g2:g27:cont:t1G]	0.399 ± 0.047	0.0371 ± 0.0065
UCCUGGAACAGCUUGCGUAGUAUUUAGUUA	1.43 ± 0.087	0.0397 ± 0.0099
UGGACCUGACAGCUUGCAUAGUAUUUAGUUA	1.56 ± 0.12	0.0824 ± 0.017
UCCUGGAACAGCGUUGCAUAGUAUUUAGUUA	0.939 ± 0.055	0.0303 ± 0.0056
UGGUCCUACAGCUUGGAUAGUAUUUAGUUA	1.22 ± 0.038	0.0568 ± 0.0069
AGGACCUACAGCUUGCAUAGUAUAAAGAAA	0.434 ± 0.077	
UCGACCAACAGGUUGCAUAGUAUUUAGUUA	1.16 ± 0.049	0.0326 ± 0.006
UGGACCUACAGGUUGCAUAGUAUAUAGUUA	0.549 ± 0.056	0.0198 ± 0.0053
UCCUGCAUCAGCUUGCAUAGUAUUUAGUUA	1.2 ± 0.066	0.0666 ± 0.014
UCCUGGAACAGCUAGCAUAGAAUUUAGUUA	0.209 ± 0.02	0.0115 ± 0.0043

Sequence	pre-steady-state target cleavage rate [1]	pre-steady-state target cleavage rate [2]
UGGGCCUACAGCUUGCAUAGUAUUUAGUUA	1.39 ± 0.08	0.0716 ± 0.013
AGGACCUACAGCUUGCAUAGUAAUUAGAAA	0.475 ± 0.071	0.00445 ± 0.0038
UCCACCUUCAGCUUGCAUAGUAUUUAGUAA	0.628 ± 0.038	0.0237 ± 0.0045
UCCUCCUACAGCUUGCAUAGUUAAUAGAAA	0.0486 ± 0.014	
UCCUGCAACAGCUUGCAUAGUAUAUAGUUA	0.844 ± 0.063	0.0237 ± 0.0057
AGGACCUAUCAGCUUGCAUAGUAUUUAGUUA	1.25 ± 0.055	0.0769 ± 0.013
UCCUCCUACAGCUUGCUUAGUAUAUAGUUA	0.617 ± 0.034	0.0104 ± 0.0032
UCCUGGUACAGAUUGCAUAGUAUUUAGUUA	0.58 ± 0.071	0.0178 ± 0.0046
UCCUGGAUGUGCUUGCAUAGUGAUUUAGUUA	0.00393 ± 0.0038	
UCCUCCUACAGCAUGCAUAGUAUUUAGAAA	0.485 ± 0.066	
UCCUCCUACAGCUUGCGUAGUAUUUAGUUA	1.55 ± 0.078	0.0225 ± 0.0064
UCGACCUAACAGCUUGCAUAGUAUUUAGUUA	1.15 ± 0.069	0.0849 ± 0.017
UCCUGGAUGUGCGUUGCAUAGUAUUUAGUUA	0.28 ± 0.032	0.00987 ± 0.0029
UCCUGGAUGUCGAUGCUUAGUAUUUUGUUA	< 0.0001	
UCCUGGUACACCUUGCAUAGUAUAUAGUUA	0.555 ± 0.09	0.00685 ± 0.0027
UCCACCGACAGCUUGCAUAGUAUUUAGUUA	1.04 ± 0.043	0.0616 ± 0.011
UCGACCUACAGCAAGCAUAGUAUUUAGAAA	0.349 ± 0.041	
UCCACCUACAGCUUGCAUAGUAUUAAGAAA	0.351 ± 0.054	
UCCUGGUACAGCUUGCAUAGUGAUUUAGUUA	0.0476 ± 0.011	0.00639 ± 0.0029
UCCUCCUACAGCUUGCAUAGUAUUUAGUUC [g2:g26:cont:t1C]	1.09 ± 0.039	0.0511 ± 0.011
UGGACCUACUGCAUGCAUAGUAUUUAGUUA	1.27 ± 0.08	0.0325 ± 0.0061
UCCUGCAACAGCUUGCAAAGUAUUUAGUUA	1.32 ± 0.076	0.0463 ± 0.01
UCCUCCUACAGCUUGCAUAGUAUUUAGUUA [g2:g26:cont:t1A]	1.32 ± 0.052	0.0816 ± 0.015
UCCACCUACUGCUUGGAUAGUAUUUAGUUA	1.14 ± 0.049	0.0503 ± 0.0082
UCCUGGUACAGCUUGCUUAGUAUUUAGUUA	0.79 ± 0.037	0.0523 ± 0.011
